Screening results deposited in PubChem by National Center for Advancing Translational Sciences (NCATS).
This is a sample that favours compounds with a hit; in the whole collection about 19% have one here.
TGFb inhibitor: qHTS for Inhibitors of TGF-b | 410,000 tested, 1.2% active | AID 588855, 2011 | Potency, µM (series often up to 46.1 µM), usual class: inhibitors | HepG2 CAGA-GFP TGF-b/SMAD3 reporter, GFP fluorescence, 18 h; TGF-beta stimulated, 500 pg/mL final; note: nearly all actives have a fitted effect of over 65% in size
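HEPG2 CAGA-GFP reporter cells (1000/well, DMEM with 1% FBS) received compounds, then recombinant TGF-beta at 500 pg/mL final for 18 hours at 37 degrees C. Per-cell GFP summed per well was normalised to unstimulated and stimulated DMSO controls before curve fitting.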
ASM inhibitor: Inhibitors of Secretory Acid Sphingomyelinase (S-ASM): qHTS; Sphingomyelin phosphodiesterase (Homo sapiens), P17405; placental ASM, HMU-PC fluorogenic substrate, 60 min; Potency, µM (top dose mostly 57.5 µM), most hits filed as inhibitors; 340,000 tested, 0.006% active; AID 504937, 2011
Target sequence (P17405 47-631 limits assumed): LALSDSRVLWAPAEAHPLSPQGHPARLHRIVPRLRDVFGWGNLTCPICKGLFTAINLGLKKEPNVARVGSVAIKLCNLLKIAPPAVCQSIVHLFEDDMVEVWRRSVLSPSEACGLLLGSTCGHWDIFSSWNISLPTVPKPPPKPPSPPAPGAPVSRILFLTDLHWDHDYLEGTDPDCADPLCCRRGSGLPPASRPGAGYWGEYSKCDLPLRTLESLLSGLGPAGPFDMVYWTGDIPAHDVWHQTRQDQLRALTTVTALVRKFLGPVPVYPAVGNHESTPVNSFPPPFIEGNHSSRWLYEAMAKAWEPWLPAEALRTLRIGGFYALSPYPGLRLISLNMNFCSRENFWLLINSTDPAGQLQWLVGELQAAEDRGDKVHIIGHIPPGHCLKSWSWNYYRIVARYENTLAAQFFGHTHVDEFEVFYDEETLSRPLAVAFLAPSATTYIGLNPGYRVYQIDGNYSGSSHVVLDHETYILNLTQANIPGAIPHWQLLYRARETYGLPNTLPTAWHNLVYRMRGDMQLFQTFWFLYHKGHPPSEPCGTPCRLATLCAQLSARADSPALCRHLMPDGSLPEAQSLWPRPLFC
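Human placenta-derived ASM preincubated with compound 10 min at room temperature, then reacted with 9 uM (final) fluorogenic HMU-PC substrate for 60 min at 37 C. Stop solution raises pH to 10; fluorescence read at Ex 386/Em 447 nm.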
IL1B secr inh: qHTS for Inhibitors of Inflammasome Signaling: IL-1-beta AlphaLISA Primary Screen; activity change, % at 57.5 µM; 360,000 tested, 4.7% active; THP-1 LPS/ATP IL-1B secretion, AlphaLISA, 16 h; hits give low values; in the data active = activity change below about -50%; inconclusive = mostly about -30% to -49%
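Secreted IL-1B measured by AlphaLISA bead assay after 16 h compound exposure of THP-1 cells; compounds (final up to 57.5 uM) added 1 h before LPS (250 ng/mL) and ATP (1.25 mM) stimulation; lower signal means less secretion.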
TDP1 cell CPT: qHTS for Inhibitors of human tyrosyl-DNA phosphodiesterase 1 (TDP1): qHTS in cells in presence of CPT | chicken DT40 Tdp1-/-;hTDP1 cells + 20 nM CPT, ATP luminescence, 48 h | Potency, µM (highest dose often 46.2 µM), usual class: inhibitors | 420,000 tested, 12% active; note: nearly all actives have a fitted effect of over 55% in size
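Chicken DT40 Tdp1-/- cells stably complemented with human TDP1 were seeded at 400 cells/well in medium containing 20 nM camptothecin, exposed to pin-transferred compounds, and grown at 37 °C for at least 48 hr. Viability was read as ATP luminescence.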
TDP1 cell noCPT: qHTS for Inhibitors of human tyrosyl-DNA phosphodiesterase 1 (TDP1): qHTS in cells in absence of CPT | 420,000 tested, 15% active | AID 686978, 2013 | Potency, µM (series often up to 46.2 µM), most hits filed as inhibitors | DT40 Tdp1-/- hTDP1 cells, no CPT, ATP luminescence, 48 h; note: nearly all actives have a fitted effect of over 55% in size
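A cellular qHTS used chicken DT40 cells lacking endogenous Tdp1 but carrying stably transfected human TDP1. Compounds were applied without camptothecin, and cell growth kinetics were judged by ATP-dependent luminescence after ≥48 hr.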
HepG2 viability: qHTS for Inhibitors of TGF-b: Cytotox Counterscreen; Potency, µM (top dose mostly 46.1 µM), actives largely listed as cytotoxic; AID 588856, 2011; HepG2 CAGA-GFP viability, ATP luminescence, 18 h; 410,000 tested, 0.76% active
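CellTiter-Glo luminescence gave cytotoxicity after 18 hours at 37 degrees C. The cells were HepG2 CAGA-GFP in 1% FBS DMEM, stimulated with 500 pg/mL TGF-beta after compound addition. %Activity was normalised to no-cell wells (complete cell-killing) and DMSO (no toxicity), and curves were fitted and classified.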
A number is an active result; . = inactive; ? = inconclusive; / = no result given. Unless noted, calls come from the whole dose curve; as a rule, active = well fitted curve in the direction sought with a large enough effect; inconclusive = small, poorly fitted or top-dose-only effect, or another doubt; inactive = no such curve, though single readings can be large; an effect the other way counts as inactive or inconclusive.

SMILES	TGFb inhibitor	ASM inhibitor	IL1B secr inh	TDP1 cell CPT	TDP1 cell noCPT	HepG2 viability
CCN(CC)CCNC(=O)c1cn(-c2ccccc2)nc1-c1cccs1	.	.	.	.	.	.
CC(C)(C)OC(=O)C[C@@H]1C/C=C\C[C@@H](CC(=O)N(CCO)Cc2ccccc2)C(=O)N[C@H](C(C)(C)C)COC1=O	.	.	.	21µM	?	.
CC(C)c1ccc(Nc2nnc(SCC(=O)NCC3CCCO3)s2)cc1 (stereo not given)	?	.	.	?	16µM	.
CC(=O)c1ccc2c(c1)Nc1ccccc1S2	.	.	.	.	?	.
CCOC(=O)c1c(CN2CCC(C)CC2)oc2ccc(OC)cc12	.	.	.	23.1µM	?	.
COc1ccc(C(OCC(O)CNC(C)c2ccccc2)c2ccc(OC)cc2)cc1 (stereo not given)	?	.	-98	?	23µM	.
O=C1CN(C(=O)COc2ccc(Cl)c(Cl)c2)c2ccccc2N1	?	.	.	.	.	.
CN1CCN(C(=O)CCN2C(=O)/C(=C\c3ccc(F)cc3)SC2=S)CC1	?	.	-99	18µM	15µM	.
CC(C)c1ccccc1OCCNC(=O)c1cccnc1	.	.	.	18µM	21µM	.
O=C(N[C@@H]1c2ccccc2C2(CCN(Cc3c(O)ccc4ccccc34)CC2)[C@H]1O)c1ccccc1	/	/	/	.	.	/
CC(C)(C)OC(=O)N1CCC(C(=O)N[C@H](C(=O)O)c2ccccc2)(c2ccccc2)CC1	.	.	.	.	.	.
C[C@H](CO)N1C[C@H](C)[C@@H](CN(C)Cc2ccncc2)Oc2c(NS(=O)(=O)c3ccccc3)cccc2C1=O	.	.	.	.	.	.
CCCN(CCC)C(=O)Cn1c(=O)n(Cc2ccc(C(=O)NCCc3ccc(OC)c(OC)c3)cc2)c(=O)c2ccccc21	.	/	/	?	?	.
COc1cccc(CN(C(=O)c2cnccn2)C(C(=O)NC2CCCCC2)c2cc(OC)c(OC)c(OC)c2)c1 (stereo not given)	.	.	.	.	.	.
C=CCNC(=S)N/N=C(\C)c1cccc(OC)c1	.	.	-77	1.2µM	2.1µM	.
COc1ccc(CNn2c(-c3cccs3)nc3ccccc3c2=O)cc1OC	.	.	-78.5	7.31µM	10.3µM	.
Cc1ccccc1-c1ccc(CN2C(C)C(=O)N(Cc3cn(Cc4ccco4)nn3)CCS2(=O)=O)cc1 (stereo not given)	?	/	?	?	?	.
C=C1CCN(C(CC(C)C)C(=O)O)S(=O)(=O)c2ccccc21 (stereo not given)	.	/	/	/	/	.
Fc1ccc(/C=N/NC(=S)Nc2cccnc2)cc1F	.	.	.	?	?	.
COC(=O)[C@]12CCCCC=C1N(Cc1cccc3ccccc13)C(=O)[C@H](CC(=O)NCc1cccc(C(F)(F)F)c1)C2	/	/	-73	?	?	/
CCCN(CCC)C(=O)Cn1c(=O)n(-c2ccc(Cl)cc2)c(=O)c2c3c(sc21)CCCC3	.	/	/	.	.	.
C[C@@]12C(=O)OC(=O)[C@@]1(C)[C@@H]1CC[C@@H]2O1	/	/	/	29.9µM	29.9µM	/
CCN(CCCNC(=O)CCCn1c(=O)[nH]c2ccccc2c1=O)c1cccc(C)c1	.	.	?	?	21µM	.
Cc1ccnc(NS(=O)(=O)c2ccc3ccccc3c2)n1	?	.	.	.	.	.
C=CCNC(=S)N/N=C(\C)c1ccc(OC)cc1	.	.	.	?	?	.
SMILES	TGFb inhibitor	ASM inhibitor	IL1B secr inh	TDP1 cell CPT	TDP1 cell noCPT	HepG2 viability
Cc1cccc(/C=N/NC(=O)c2cc3c(s2)-c2ccccc2CC3)c1	?	.	.	16µM	15µM	.
COc1ccc(N2CCN(C(=O)COc3ccc4c(C)cc(=O)oc4c3C)CC2)cc1	.	.	.	.	.	.
COc1ccc(-c2nc(SCC(=O)Nc3ccc4c(c3)OCCO4)c(-c3ccc(F)cc3)[nH]2)cc1OC	?	/	/	?	20.6µM	.
CCn1c(SCC(=O)Nc2cc(C)on2)nc2sc3c(c2c1=O)CCCC3	.	.	.	?	6.5µM	.
CCN(C(=O)c1cc2c(=O)n(CC)c3ccccc3c2s1)c1cccc(C(F)(F)F)c1	.	/	/	9.2µM	9.2µM	.
Cc1ccccc1NC(=O)C(Cl)=C(Cl)Cl	?	.	-97.0	20.6µM	23.1µM	.
CCN(C(=O)c1cc(S(=O)(=O)N2CCCCC2)c[nH]1)c1ccc(OC)cc1	.	.	.	9.2µM	23.1µM	.
Cc1cc(/C=C(\C#N)C(=O)NCc2ccco2)c(C)[nH]1	.	.	-50.7	.	.	.
CCC1Oc2ccccc2N(CC(=O)NCc2ccc(C)cc2)C1=O (stereo not given)	?	/	/	?	?	.
CCCn1c(N2CCN(Cc3ccc(Cl)cc3)CC2)nc2ccccc21	15.8µM	.	.	?	11.6µM	.
O=C(c1ccoc1)N1CCC2(CC1)Oc1ccc(F)cc1C(=O)C21CC(c2ccc(Cl)cc2)=NO1 (stereo not given)	.	.	-56	?	?	.
C=C1C(=O)[C@]23C[C@H]1CCC2[C@@]1(C)C(C[C@@H]3O)[C@](C)(C(=O)OC)CC[C@@H]1O (stereo not given in full)	0.79µM	/	-111	1µM	0.52µM	5µM
O=C(NCc1ccc(F)cc1)c1cnc(N2CCOCC2)c2ccccc12	.	/	/	?	16µM	.
Cc1ccc(NC(=O)CSc2nc3ccc(NC(=O)COc4ccc(C)cc4)cc3s2)cc1	.	/	/	10µM	18µM	.
CCc1cccc2[nH]c3cc([N+](=O)[O-])ccc3c12	.	.	.	.	?	.
COc1ccc(C(=O)CN2CC(C)SC2=Nc2ccc(Cl)cc2)cc1 (stereo not given)	.	/	.	?	23.1µM	.
CCCc1[nH]nc2c1C(c1ccoc1)C(C#N)=C(N)O2 (stereo not given)	.	.	-80	?	?	.
COc1ccc(NC(=O)c2ccco2)cc1NC(=O)COc1ccc(Cl)c(C)c1	.	/	/	?	?	.
O=C(c1ccsc1)N1CCCC(N2CCN(c3ccccc3F)CC2)C1 (stereo not given)	?	.	.	.	?	.
C=C(C)Cn1c2ccc(NC(=O)NCCc3cccs3)cc2c(=O)n1C	.	/	.	?	?	.
CCOC(=O)c1ccc(-n2c(O)c(/C=N/NC(=O)C3COc4ccccc4O3)c3ccccc3c2=O)cc1 (stereo not given)	8.91µM	.	.	?	?	.
